Screening data (PubChem BioAssay)
TDP1 inh: qHTS Assay for Inhibitors of Tyrosyl-DNA Phosphodiesterase (TDP1); recombinant TDP1, AlphaScreen DNA substrate cleavage; Potency, µM (highest dose often 130 µM), without a hit: at the highest dose activity change, negative = inhibition, usual class: inhibitors; hit rate 0.28% among 350,000; note: % is set by controls: 0 for no effect and ±100 for the full control effect; nearly all actives have a fitted effect of over 40% in size
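E. coli-derived human Tdp1, 1 nM final. Cpd preinc 15 min RT; substrate 15 nM final, 5 min RT; AS bead mix 10 ug/ml final, 10 min RT. Signal loss = tyrosine-FITC cleavage. No-enzyme wells = max signal.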
HP1b chromo inh: HTS for Inhibitors of HP1-beta Chromodomain Interactions with Methylated Histone Tails | Chromobox protein homolog 1 (Homo sapiens), P83916 | AlphaScreen HP1-beta / biotin-H3K9me3 peptide binding | Potency, µM (series often up to 114 µM), inactives show at the highest dose activity change, negative = inhibition, actives largely listed as inhibitors | hit rate 0.56% among 390,000; note: nearly all actives have a fitted effect of over 70% in size
Target sequence (P83916 whole entry, looked up): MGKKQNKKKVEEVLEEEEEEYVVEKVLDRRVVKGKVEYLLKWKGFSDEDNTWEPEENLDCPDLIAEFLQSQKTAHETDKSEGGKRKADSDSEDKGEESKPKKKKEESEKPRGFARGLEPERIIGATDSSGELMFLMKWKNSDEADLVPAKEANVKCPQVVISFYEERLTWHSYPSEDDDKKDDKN
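HP1-beta protein (50 nM final) preincubated 30 min at room temperature with biotinylated H3(1-18)K9me3 peptide (50 nM) in PBS pH 7.4, 0.01% Tween-20, then compound added for 30 min. AlphaScreen streptavidin donor/nickel chelate acceptor beads (10 ug/mL final), 30 min dark, luminescence read.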
G9a block: qHTS Assay for Inhibitors of Histone Lysine Methyltransferase G9a. hit rate 8.8% among 350,000. Potency, µM (titrated, usually from 102 µM), for the others: at the highest dose activity, negative = inhibition, most hits filed as inhibitors. Histone-lysine N-methyltransferase EHMT2 (Homo sapiens), Q96KQ7. G9a H3K9 monomethylation, AlphaScreen, 2 h; note: % is set by controls: 0 for no effect and ±100 for the full control effect; nearly all actives have a fitted effect of over 75% in size
Target sequence (Q96KQ7 913-1193 limits assumed): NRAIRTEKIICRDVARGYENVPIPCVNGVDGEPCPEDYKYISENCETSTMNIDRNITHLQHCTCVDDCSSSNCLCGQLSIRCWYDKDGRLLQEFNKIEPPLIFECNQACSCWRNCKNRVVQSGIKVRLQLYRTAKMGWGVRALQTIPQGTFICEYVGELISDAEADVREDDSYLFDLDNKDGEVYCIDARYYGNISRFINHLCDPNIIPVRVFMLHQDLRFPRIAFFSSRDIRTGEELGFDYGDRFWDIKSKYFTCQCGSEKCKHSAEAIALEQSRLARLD
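Compounds were preincubated with 20 nM G9a for 15 min, after which biotinylated H3K9 peptide (500 nM) and SAM (20 uM) started a 2 h room-temperature reaction. Monomethylated product was quantified by antibody-based AlphaScreen chemiluminescence.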
BAZ2B block: qHTS Assay for Inhibitors of BAZ2B. Bromodomain adjacent to zinc finger domain protein 2B (Homo sapiens), Q9UIF8. hit rate 4.4% among 360,000. Potency, µM (doses to about 114 µM), inactives show at the highest dose activity change, negative = inhibition, actives largely listed as inhibitors. AlphaScreen BAZ2B-H3K14Ac peptide displacement; note: % is set by controls: 0 for no effect and ±100 for the full control effect; nearly all actives have a fitted effect of over 60% in size
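BAZ2B 50 nM plus b-H3(5-23)K14Ac 50 nM, PBS pH 7.4/0.01% Tween-20, 30 min RT; compound added (max 110 uM), 30 min RT; streptavidin donor/Ni-chelate acceptor beads 10 ug/mL final, 20 min dark; AlphaScreen read.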
JMJD2A Tudor: qHTS Assay for Inhibitors of JMJD2A-Tudor Domain. Lysine-specific demethylase 4A (Homo sapiens), O75164. AlphaScreen JMJD2A-Tudor / H3K4me3 peptide binding. Potency, µM (top dose mostly 114 µM), inactives show at the top dose activity change, negative = inhibition, usual class: inhibitors. hit rate 4.4% among 390,000; note: % is set by controls: 0 for no effect and ±100 for the full control effect; nearly all actives have a fitted effect of over 50% in size
Sfp inh: qHTS Assay for Inhibitors of Bacillus subtilis Sfp phosphopantetheinyl transferase (PPTase); 4'-phosphopantetheinyl transferase ffp (Bacillus subtilis), Q9F4F7; hit rate 3.5% among 310,000; Biochemical Sfp PPTase activity, qHTS; AID 1490, 2009; Potency, µM, for the others: largest response in the series, negative = inhibition, hits mostly inhibitors;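 note: the enzyme is Sfp with the accession as filed and its product quenches rhodamine fluorescence; 0% = enzyme reaction without inhibitor and -100% = no enzyme wells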
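Sfp 15 nM + cpd, 15 min RT; start w/ rhodamine-CoA 5 uM, BHQ-2-YbbR 12.5 uM (final); 50 mM Hepes pH 7.6, 10 mM MgCl2, 0.01% NP-40, 0.01% BSA; read 525/598 nm at 0 and 30 min.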
The depositor's hits bear a star; ? = inconclusive; . = no result shown; [ ] = remark or other dose. A selection: hits, their analogues and other compounds. The true share with any hit is near 12%. Calls come from the whole dose curve; as a rule, active = well fitted curve in the direction sought with a large enough effect; inconclusive = small, poorly fitted or top-dose-only effect, or another doubt; inactive = no such curve, though single readings can be large; an effect the other way counts as inactive or inconclusive. Potency is the fitted concentration of half-maximal effect.

SMILES | TDP1 inh | HP1b chromo inh | G9a block | BAZ2B block | JMJD2A Tudor | Sfp inh
COc1ccc(-c2c(NC(=O)c3ccco3)oc3c(C)cccc3c2=O)cc1 | 2% | 40% | 12%[0.0925 µM] | -12% | -5% | 4%
O=C1C2CCCN2C(c2cccc(Br)c2)N1c1ccc(F)cc1 (centres undefined) | 5% | 39% | 71µM* | 9% | -6% | -21%
CC(C)(C)n1cn[nH]c1=S | ? | 8% | 25µM* | -20% | -31% | -19%
Cc1ccc(-n2c(C)cc(/C=C3\NC(=O)NC3=O)c2C)c(C)c1 | 8% | ? | ? | 40µM* | 35µM* | -24%
O=C(Nc1ccc(Cl)cc1)N1CCSC1=NCc1ccccc1 | . | 4% | -10%[59 µM] | -14% | -1% | 19%
CC(=O)c1cccc(N(C(=O)c2ccco2)C(C(=O)NC2CCCCC2)c2ccc(C)o2)c1 (centres undefined) | 12% | -11% | -16% | -17% | ? | -8%
COCCN(Cc1nc(-c2ccc(-c3ccccc3)cc2)oc1C)C(C)C | . | 32% | . | -3% | -14% | -5%
NC(=O)CC[C@H](N)C(=O)O | 9%[56.1 µM] | . | ? | . | . | 14%
Cc1cc(=O)oc2c(CN3CCCCC3)c(O)c(Cl)cc12 | 2% | 21% | -10%[12.7 µM] | 0% | 4% | 9%
Nc1ccccc1Nc1nc2ccccc2[nH]1 | . | -7% | 89µM* | ? | -26% | 3%
Cc1ccc(OCC(=O)Nc2cc3nn(-c4ccccc4)nc3cc2C)cc1 | -3%[12.3 µM] | 38% | -3%[59 µM] | 1% | -5% | .
N#Cc1c(-c2ccc(Cl)cc2)cc(-c2cccs2)nc1SCC(=O)O | . | -18% | 8.9µM* | 22µM* | 28µM* | 40µM*
COc1ccc(NS(=O)(=O)c2cccc(-c3n[nH]c(=S)n3Cc3ccccc3)c2)cc1 | 6% | 4% | 7.1µM* | ? | -32% | -14%
CC(C)CC(=O)NC(NC(=S)Nc1ccccc1)C(Cl)(Cl)Cl (centres undefined) | 0% | 8% | 32µM* | -1% | -6% | 4%
Cc1ccc(OCC(=O)c2cc(C)c(C)cc2C)c([N+](=O)[O-])n1 | -5% | 37% | ? | 5% | -17% | -21%
CC(C)N=C1NN=C(c2ccc(F)cc2)CS1 | 7% | 16% | ? | -23% | -32% | 56µM*
CCOC(=O)C1CC(C)=C(C)CC1C(=O)O (centres undefined) | -1% | 27% | -2% | -1% | -5% | 11%
CCOC(=O)C(NCc1ccc(F)cc1)(NC(=O)c1ccccc1)C(F)(F)F (centres undefined) | 5% | 39% | -3%[59 µM] | 75% | -3% | -12%
O=C(Nc1ncccn1)c1ccc(C(F)(F)F)cc1 | 5% | 29% | 1% | -5% | 3% | -2%
CCCCn1c(-c2ccco2)n[nH]c1=S | 6% | ? | 5µM* | -4% | 3.2µM* | -69%
C[C@H](CO)N1C[C@H](C)[C@@H](CN(C)C(=O)Nc2ccc(F)cc2)Oc2ccc(NS(C)(=O)=O)cc2C1=O | -4% | 30% | . | . | -2% | .
Clc1ccc(OCCSc2ncccn2)c(Br)c1 | ? | 130% | 463% | 251% | 128% | -1%
